# Measurements as given in PubChem BioAssay AID1159580 (chemical genetic matrix, 2015).
# Among all 5,500 compounds or so, about 2,000 (36%) were called active. Inconclusive results (about 18%) are left out. This is one part of the list. Values without a mark were called inactive. Cut-off read from the data, not from the text of the source: active = normalized growth mostly below about 0.91 (no sharp cut-off); inconclusive = no clear call, values can overlap the other calls; inactive = mostly above about 0.92.
# Experiment: chemical genetic growth profiling, strain panel (AID 1159580);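 note: tested at 20 µM; growth read once vehicle control cultures reached saturation at 30 °C; 1 = growth at the plate median or of vehicle wells; lower values mean less growth of the strain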
# Settings: growth OD
structure (smiles),measurement,setting,value
CCCCOc1ccc(OCCCN2CCOCC2)cc1,normalized growth,"S. cerevisiae deletion strains, locus YJR075W, strain HOC1, stronger effect = lower value",0.806 (active)
same,normalized growth,"S. cerevisiae deletion strains, locus YKL009W, strain mrt4, stronger effect = lower value",1
same,normalized growth,"S. cerevisiae deletion strains, locus YKL068W, stronger effect = lower value",0.998
same,normalized growth,"S. cerevisiae deletion strains, locus YKL085W, strain MDH1 (second series), stronger effect = lower value",0.997
same,normalized growth,"S. cerevisiae deletion strains, locus YKL085W, strain MDH1, stronger effect = lower value",0.997
same,normalized growth,"S. cerevisiae deletion strains, locus YKL160W, strain elf1, stronger effect = lower value",0.914
same,normalized growth,"S. cerevisiae deletion strains, locus YKL190W, strain CNB1, stronger effect = lower value",0.871 (active)
same,normalized growth,"S. cerevisiae deletion strains, locus YKR001C, strain vps1, stronger effect = lower value",0.572 (active)
same,normalized growth,"S. cerevisiae deletion strains, locus YKR026C, strain gcn3, stronger effect = lower value",0.985
same,normalized growth,"S. cerevisiae deletion strains, locus YKR091W, strain srl3, stronger effect = lower value",0.992
same,normalized growth,"S. cerevisiae deletion strains, locus YLL001W, strain dnm1, stronger effect = lower value",0.944
same,normalized growth,"S. cerevisiae deletion strains, locus YLL026W, stronger effect = lower value",0.98
same,normalized growth,"S. cerevisiae deletion strains, locus YLL041C, strain sdh2, stronger effect = lower value",0.958
same,normalized growth,"S. cerevisiae deletion strains, locus YLR027C, strain aat2, stronger effect = lower value",0.977
same,normalized growth,"S. cerevisiae deletion strains, locus YLR039C, strain RIC1, stronger effect = lower value",1.22
same,normalized growth,"S. cerevisiae deletion strains, locus YLR058C, strain SHM2, stronger effect = lower value",0.908
same,normalized growth,"S. cerevisiae deletion strains, locus YLR102C, strain apc9, stronger effect = lower value",0.989
same,normalized growth,"S. cerevisiae deletion strains, locus YLR113W, strain HOG1, stronger effect = lower value",1.03
same,normalized growth,"S. cerevisiae deletion strains, locus YLR221C, strain rsa3, stronger effect = lower value",0.919
same,normalized growth,"S. cerevisiae deletion strains, locus YLR258W, strain gsy2, stronger effect = lower value",0.946
same,normalized growth,"S. cerevisiae deletion strains, locus YLR262C, strain YPT6 (second series), stronger effect = lower value",0.771 (active)
same,normalized growth,"S. cerevisiae deletion strains, locus YLR262C, strain YPT6, stronger effect = lower value",1.16
same,normalized growth,"S. cerevisiae deletion strains, locus YLR268W, strain sec22, stronger effect = lower value",0.873 (active)
same,normalized growth,"S. cerevisiae deletion strains, locus YLR320W, strain mms22, stronger effect = lower value",0.609 (active)
same,normalized growth,"S. cerevisiae deletion strains, locus YLR330W, strain CHS5, stronger effect = lower value",0.969
same,normalized growth,"S. cerevisiae deletion strains, locus YLR342W, strain FKS1 (second series), stronger effect = lower value",0.87
same,normalized growth,"S. cerevisiae deletion strains, locus YLR342W, strain FKS1, stronger effect = lower value",0.985
same,normalized growth,"S. cerevisiae deletion strains, locus YLR357W, strain rsc2, stronger effect = lower value",1.08
same,normalized growth,"S. cerevisiae deletion strains, locus YLR370C, strain arc18, stronger effect = lower value",0.986
same,normalized growth,"S. cerevisiae deletion strains, locus YLR371W, strain rom2, stronger effect = lower value",0.965
same,normalized growth,"S. cerevisiae deletion strains, locus YLR384C, strain iki3, stronger effect = lower value",0.934
same,normalized growth,"S. cerevisiae deletion strains, locus YLR418C, strain cdc73, stronger effect = lower value",0.736 (active)
same,normalized growth,"S. cerevisiae deletion strains, locus YML016C, strain PPZ1, stronger effect = lower value",0.985
same,normalized growth,"S. cerevisiae deletion strains, locus YML032C, strain rad52, stronger effect = lower value",0.848 (active)
same,normalized growth,"S. cerevisiae deletion strains, locus YML120C, strain ndi1, stronger effect = lower value",1.01
same,normalized growth,"S. cerevisiae deletion strains, locus YML124C, strain tub3, stronger effect = lower value",0.997
same,normalized growth,"S. cerevisiae deletion strains, locus YMR058W, strain fet3, stronger effect = lower value",0.927
same,normalized growth,"S. cerevisiae deletion strains, locus YMR078C, strain ctf18, stronger effect = lower value",0.975
same,normalized growth,"S. cerevisiae deletion strains, locus YMR125W, strain sto1, stronger effect = lower value",0.973
same,normalized growth,"S. cerevisiae deletion strains, locus YMR129W, stronger effect = lower value",1
same,normalized growth,"S. cerevisiae deletion strains, locus YMR205C, strain PFK2, stronger effect = lower value",0.897
same,normalized growth,"S. cerevisiae deletion strains, locus YMR223W, strain ubp8, stronger effect = lower value",0.88 (active)
same,normalized growth,"S. cerevisiae deletion strains, locus YMR231W, strain pep5, stronger effect = lower value",0.967
same,normalized growth,"S. cerevisiae deletion strains, locus YMR263W, strain SAP30, stronger effect = lower value",0.946
same,normalized growth,"S. cerevisiae deletion strains, locus YMR307W, strain GAS1, stronger effect = lower value",1
same,normalized growth,"S. cerevisiae deletion strains, locus YNL067W, strain RPL9B, stronger effect = lower value",0.829 (active)
same,normalized growth,"S. cerevisiae deletion strains, locus YNL071W, strain lat1, stronger effect = lower value",0.663 (active)
same,normalized growth,"S. cerevisiae deletion strains, locus YNL128W, strain TEP1, stronger effect = lower value",0.986
same,normalized growth,"S. cerevisiae deletion strains, locus YNL153C, strain GIM3, stronger effect = lower value",0.903
same,normalized growth,"S. cerevisiae deletion strains, locus YNL183C, strain NPR1, stronger effect = lower value",0.917
same,normalized growth,"S. cerevisiae deletion strains, locus YNL209W, strain ssb2, stronger effect = lower value",0.965
same,normalized growth,"S. cerevisiae deletion strains, locus YNL233W, strain BNI4, stronger effect = lower value",0.767 (active)
same,normalized growth,"S. cerevisiae deletion strains, locus YNL248C, strain rpa49, stronger effect = lower value",0.769 (active)
same,normalized growth,"S. cerevisiae deletion strains, locus YNL250W, strain rad50, stronger effect = lower value",0.963
same,normalized growth,"S. cerevisiae deletion strains, locus YNL271C, strain bni1, stronger effect = lower value",0.966
same,normalized growth,"S. cerevisiae deletion strains, locus YNL298W, strain CLA4, stronger effect = lower value",0.975
same,normalized growth,"S. cerevisiae deletion strains, locus YNL307C, strain MCK1, stronger effect = lower value",0.649 (active)
same,normalized growth,"S. cerevisiae deletion strains, locus YNL322C, strain KRE1 (second series), stronger effect = lower value",1.02
same,normalized growth,"S. cerevisiae deletion strains, locus YNL322C, strain KRE1, stronger effect = lower value",0.977
same,normalized growth,"S. cerevisiae deletion strains, locus YNR049C, strain mso1, stronger effect = lower value",0.978
same,normalized growth,"S. cerevisiae deletion strains, locus YNR052C, strain pop2, stronger effect = lower value",0.83 (active)
same,normalized growth,"S. cerevisiae deletion strains, locus YOL006C, strain TOP1, stronger effect = lower value",0.239 (active)
same,normalized growth,"S. cerevisiae deletion strains, locus YOL012C, strain htz1",1.06
same,normalized growth,"S. cerevisiae deletion strains, locus YOL147C, strain pex11, stronger effect = lower value",0.962
same,normalized growth,"S. cerevisiae deletion strains, locus YOR001W, strain rrp6, stronger effect = lower value",0.8 (active)
same,normalized growth,"S. cerevisiae deletion strains, locus YOR061W, strain CKA2, stronger effect = lower value",0.987
same,normalized growth,"S. cerevisiae deletion strains, locus YOR069W, strain VPS5, stronger effect = lower value",0.995
same,normalized growth,"S. cerevisiae deletion strains, locus YOR070C, strain gyp1, stronger effect = lower value",0.632 (active)
same,normalized growth,"S. cerevisiae deletion strains, locus YOR080W, strain dia2, stronger effect = lower value",0.985
same,normalized growth,"S. cerevisiae deletion strains, locus YOR083W, strain WHI5, stronger effect = lower value",0.931
same,normalized growth,"S. cerevisiae deletion strains, locus YOR106W, strain vam3, stronger effect = lower value",0.875
same,normalized growth,"S. cerevisiae deletion strains, locus YOR136W, strain idh2, stronger effect = lower value",0.962
same,normalized growth,"S. cerevisiae deletion strains, locus YOR144C, strain elg1, stronger effect = lower value",0.994
same,normalized growth,"S. cerevisiae deletion strains, locus YOR184W, strain ser1, stronger effect = lower value",0.742 (active)
same,normalized growth,"S. cerevisiae deletion strains, locus YOR231W, strain MKK1, stronger effect = lower value",0.984
same,normalized growth,"S. cerevisiae deletion strains, locus YOR265W, strain rbl2, stronger effect = lower value",0.967
same,normalized growth,"S. cerevisiae deletion strains, locus YOR270C, strain vph1, stronger effect = lower value",0.41 (active)
same,normalized growth,"S. cerevisiae deletion strains, locus YOR290C, strain snf2, stronger effect = lower value",0.917
same,normalized growth,"S. cerevisiae deletion strains, locus YOR316C, strain cot1, stronger effect = lower value",0.99
same,normalized growth,"S. cerevisiae deletion strains, locus YPL051W, strain arl3, stronger effect = lower value",0.873 (active)
same,normalized growth,"S. cerevisiae deletion strains, locus YPL055C, strain LGE1, stronger effect = lower value",0.857
same,normalized growth,"S. cerevisiae deletion strains, locus YPL078C, strain atp4, stronger effect = lower value",0.941
same,normalized growth,"S. cerevisiae deletion strains, locus YPL106C, strain sse1, stronger effect = lower value",1.09
same,normalized growth,"S. cerevisiae deletion strains, locus YPL240C, strain hsp82, stronger effect = lower value",0.982
same,normalized growth,"S. cerevisiae deletion strains, locus YPL241C, strain CIN2, stronger effect = lower value",0.992
same,normalized growth,"S. cerevisiae deletion strains, locus YPL256C, strain CLN2, stronger effect = lower value",1.02
same,normalized growth,"S. cerevisiae deletion strains, locus YPR119W, strain clb2, stronger effect = lower value",1.01
same,normalized growth,"S. cerevisiae deletion strains, locus YPR141C, strain kar3, stronger effect = lower value",0.984
same,normalized growth,"S. cerevisiae deletion strains, locus YPR163C, strain tif3, stronger effect = lower value",0.765 (active)
same,normalized growth,"S. cerevisiae deletion strains, locus YPR167C, strain met16, stronger effect = lower value",0.977
same,normalized growth,"S. cerevisiae deletion strains, strain wtn01, stronger effect = lower value",0.856 (active)
same,normalized growth,"S. cerevisiae strains, strain wild type, stronger effect = lower value",0.895 (active)
